Data: PubChem BioAssay AID463173 (ICCB-Longwood Screening Facility, Harvard Medical School, 2010)
In all, about 52,000 compounds went through this assay and about 1,700 (3.3%) were called active. For the sample, actives were picked, then their nearest neighbours and some compounds at random. Values without a mark were called inactive. Rule as the data show it: active = survival mostly below about 52% (no sharp cut-off); inactive = mostly above about 56%.

These molecules were tested on Wild type (assay: S. aureus survival, RN4220 and DeltatarO strains – OD600, teichoic acid synthesis inhibitors, primary screen (AID 463173)). Details: S. aureus RN4220 wild type/DeltatarO growth, OD600, 18 h, hits give low values, screened at 18.75 µg/mL (by protocol).

Row | Compound | survival
1 | Cc1ccc(Cl)cc1-n1ncc2c(NCc3ccc(F)cc3)ncnc21 | 73%
2 | COc1ccc(Nc2cc(C(=O)NCc3cccs3)c3ccccc3n2)cc1 | 145%
3 | N#Cc1ccc(N2CCCCC2)cc1 | 119%
4 | CCCn1c(NCc2ccccc2F)nc2ccccc21 | 89%
5 | CCCN(C(=O)c1cc2c(s1)-c1ccccc1OC2)c1ccccc1F | -2% (active)
6 | COc1ccc(Cl)cc1NCc1nnc2n1CCCCC2 | 0% (active)
7 | COc1ccc(N2CC(NC(=O)c3ccc(S(=O)(=O)N4CCCC4)cc3)CC2=O)cc1 (stereo not given) | 118%
8 | CCC(CC)c1nn2c(=O)cc(COc3ccc(NC(=O)c4ccc(Cl)cc4)cc3)nc2s1 | 86%
9 | CC(C)(C)C(=O)NC1CCN(S(=O)(=O)c2ccccc2C(=O)O)CC1 | 105%
10 | Cc1cccc(C(CC(=O)NCC2(c3ccccc3)CCCC2)c2ccccc2)c1O (stereo not given) | 2% (active)
11 | COc1ccc(C2C(=O)N(C3CCC(C)CC3)CC(=O)N2C2CCCCC2)cc1OC (stereo not given) | 64%
12 | Cc1ccc([N+](=O)[O-])cc1NC(=O)CN(c1ccccc1)S(=O)(=O)N(C)C | 69%
13 | Cc1cccc(Cn2c(CN3CCC(C(=O)NCCc4ccccc4)CC3)cc3ccccc32)c1 | 128%
14 | COc1cccc(NC(=O)c2cnc(SCC(=O)N3CCCc4ccccc43)n(C)c2=O)c1 | 54%
15 | Cc1ccc(NC(=O)c2cnn3c(C(F)F)cc(-c4ccccc4)nc23)cc1F | 86%
16 | Cc1ccc2c(c1)N(C(=O)c1ccc(F)cc1)C(C)(C)CC2(C)c1ccccc1 (stereo not given) | 43%
17 | COc1ccc(-c2nc3ccccc3n3c(-c4ccc(OC)cc4)c4c(=O)n(C)c(=O)n(C)c4c23)cc1 | 75%
18 | CCCOc1ccc(OC(=O)c2sc3ncn(Cc4cccc(F)c4)c(=O)c3c2C)cc1 | 56%
19 | CC1CCCN(S(=O)(=O)c2cc3c4c(c2)CC(=O)N4CCC3)C1 (stereo not given) | 81%
20 | CCN(CC)CCNC(=O)c1ccc2c(c1)NC(=O)C(CS(=O)(=O)Cc1cccc(Br)c1)N2 (stereo not given) | 134%
21 | O=C(NCCc1ccccc1)c1ccc2c(c1)CCN2S(=O)(=O)c1ccc(Cl)cc1 | 114%
22 | CCc1nnc(NC(=O)c2cc(=O)c3cc(C)c(C)cc3o2)s1 | 74%
23 | COc1ccc(OC)c(NC(=O)Cc2c(C(=O)O)n(C)c3ccc(C)cc23)c1 | 88%

Row | Compound | survival
24 | COc1ccc(Cc2nc3ccccc3n2Cc2ccccc2F)cc1 | 23% (active)
25 | COc1ccc2c(c1)-c1nc(NC(=O)c3ccc(C)cc3)sc1CC2 | 14% (active)
26 | CN(C)N1C(=O)CC(N2CCCC2)C1=O (stereo not given) | 101%
27 | COC(=O)c1ccc2c(=O)n(CCCCCC(=O)N3CCN(c4cccc(C)c4C)CC3)c(=O)[nH]c2c1 | 97%
28 | COc1ccc2c(c1)c1c(c(=O)n(CCc3ccccc3)c(=O)n1Cc1cccc(F)c1)n2C | 63%
29 | CC1=C(c2ccc(C(C)C)cc2)S(=O)(=O)NC1=NCc1ccccc1Br | 82%
30 | COCCCNC(=O)CN1C(=O)COc2ccc(S(=O)(=O)N3CCCCCC3)cc21 | 77%
31 | CCCCN(C)CCCNC(=O)C1CCN(S(=O)(=O)CCC)CC1 | 77%
32 | COc1ccc(NC(=O)c2cc3c(=O)n(Cc4ccco4)ccc3nc2C)c(OC)c1 | 88%
33 | CCOc1ccccc1NC(=O)c1c(NC(=O)c2ccccc2C)sc2c1CCC(C)C2 (stereo not given) | 75%
34 | Cc1ccc(O)c(NC(=O)COCc2cc(-c3ccco3)on2)c1 | 87%
35 | CCOc1ccc(C(C)N)cc1 (stereo not given) | 102%
36 | CN(Cc1ccccc1)S(=O)(=O)c1nnc(NC(=O)c2cccc(Cl)c2)s1 | -1% (active)
37 | COc1cc(-c2nc(Cn3nnc(C(=O)Nc4cc(C)cc(C)c4)c3C)c(C)o2)cc(OC)c1OC | 70%
38 | Cc1ccccc1NC(=O)Cn1nc(-c2ccccc2)nc(Cc2ccccc2)c1=O | 70%
39 | Cc1cc2oc(C(=O)Nc3ccc(S(=O)(=O)N4CCCCCC4)cc3)cc(=O)c2cc1C | 80%
40 | Cc1ccc(F)cc1NC(=O)CCc1c(C)nn(-c2ccc(N3CCOCC3)nn2)c1C | 113%
41 | CC(C(=O)N(C(C)C)C(C)C)N1CCN(C)CC1 (stereo not given) | 93%
42 | Cc1cccc(-c2nc(Cn3c(SCc4cccc(C(F)(F)F)c4)nc4ccncc43)c(C)o2)c1 | 81%
43 | Cc1cc(N2CCN(c3cccc(C(F)(F)F)c3)CC2)n2nc(-c3ccccc3)nc2n1 | 87%
44 | CC1CC(C)N(C(=O)c2cc(-c3ccccc3)on2)C(C)C1 (stereo not given) | 129%
45 | O=C(CC1N=C2c3ccccc3N=C(SCc3ccccc3F)N2C1=O)NCc1cccs1 (stereo not given) | 75%
46 | CCc1nc2ccccc2n1CCO | 101%

Row | Compound | survival
47 | Cc1ccc(Nc2nc3nonc3n3cnnc23)cc1Cl | 88%
48 | CCOc1cc(C(=O)N(Cc2nc(-c3ccc(C)cc3)no2)C(C)C)cc(OCC)c1OCC | 15% (active)
49 | CCOc1cc(S(=O)(=O)NC2CC2)c(OCC)cc1-n1cnnn1 | 102%
50 | CCCCCNC(=O)CCCCCn1c(=O)[nH]c2ccsc2c1=O | 62%
51 | CCc1ccc(OC(C)C(=O)Nc2c(C(=O)c3ccccc3)oc3ccccc23)cc1 (stereo not given) | 13% (active)
52 | CCc1cccc(-n2nnc(-c3nsc(NC(=O)c4cccs4)n3)c2C)c1 | -6% (active)
53 | O=C(NCCc1ccccc1Cl)c1cc2ccccn2n1 | 140%
54 | CC(C)(C)c1ccc(C(=O)NC2CCNCC2)cc1 | 108%
55 | COc1ccc(CNC(=O)CSc2n[nH]c(-c3ccc(OC)cc3)n2)cc1 | -6% (active)
56 | C=CCc1c(C)nc(SC)[nH]c1=O | 114%
57 | CCCNC(=O)C1CCC(Cn2c(=O)c3sccc3n(CC(=O)N(CC)CC)c2=O)CC1 (stereo not given) | 128%
58 | COc1ccc(S(=O)(=O)N(CC(=O)Nc2ccccc2Br)Cc2ccccc2)cc1 | 77%
59 | CCOc1ccc(C(=O)Nc2ccc(C(=O)OCc3cc(=O)n4c(C)csc4n3)cc2)cc1 | 85%
60 | COc1ccc(NC(=O)CSc2c3c(nc4ccc(Cl)cc24)CCCC3)cc1Cl | 75%
61 | COC(=O)C(C)n1nnc2sc(-c3ccccc3)cc2c1=O (stereo not given) | 88%
62 | Cc1ccc(CCNC(=O)c2nn(C)c3c2CSc2ccccc2-3)cc1 | 90%
63 | Cc1ccc(-n2ncc(C(=O)NCc3cccs3)c2C2CCN(C(=O)OC(C)(C)C)CC2)cc1C | 90%
64 | CCc1ccc2ncc(C(=O)c3ccc(C)c(C)c3)c(N3CCC(C(N)=O)CC3)c2c1 | 102%
65 | O=C(Nc1ccccc1C(=O)OCc1cc(=O)n2c3c(sc2n1)CCCC3)c1cccc(Cl)c1 | 73%
66 | COc1ccc(CNCCC(c2ccc3c(c2)OCO3)c2ccccc2OC)cc1 (stereo not given) | 25%
67 | O=C(NCCCO)C(=O)NCC(c1ccc2c(c1)OCO2)N1CCOCC1 (stereo not given) | 10% (active)
68 | COc1ccccc1NC(=O)CCn1nc(-c2ccccc2OC)c2c(C)cc(C)nc21 | 111%
69 | CCOc1ccccc1CNC(=O)CN1C(=O)CCn2nc(-c3cn(C)c4ccccc34)cc21 | 87%

Row | Compound | survival
70 | COc1ccc(OCC(=O)NCc2ccc3c(c2)CCN3C(=O)c2cccc(C)c2)cc1 | 72%
71 | COc1nnc(-c2ccc(N3CCCCC3)c(NC(=O)c3ccccc3)c2)c2ccccc12 | -6% (active)
72 | Cc1ccc(OC(C)C(=O)Nc2nonc2-c2ccc(Br)cc2)cc1C (stereo not given) | 72%
73 | COc1ccc(Cc2nc3ccc(C(=O)NCCc4ccc(OC)c(OC)c4)cc3o2)cc1 | 68%
74 | Cc1ccc(OCCn2c(CNc3cccc(C)c3)nc3ccccc32)cc1 | -21% (active)
75 | Cc1cc(=O)n(Cc2ccccc2)c2c1c(C)nn2C | -3% (active)
76 | CCCOc1ccc(C2C(=O)N(C3CCC(C)CC3)CC(=O)N2CCC2=CCCCC2)cc1OC (stereo not given) | 87%
77 | COc1cc(-c2ccno2)ccc1S(=O)(=O)N1CCN(c2ccc(F)cc2)CC1 | 63%
78 | CCOC(=O)c1oc2c(c1C)-c1nn(Cc3cccc(Cl)c3)cc1CC2 | 66%
79 | O=C(Nc1c[nH]c2cc(Cl)ccc2c1=O)N1CCCCC1 | 85%
80 | O=S(=O)(c1ccc(Cl)cc1)c1nc(-c2ccco2)oc1SCc1ccc(F)cc1 | 73%
81 | CCOC(=O)c1cnc2c(ccc3ccccc32)c1Nc1ccccc1O | 74%
82 | CCOc1ccc(NC(=O)CN(c2ccc(Cl)cc2C)S(=O)(=O)c2ccccc2)cc1 | 77%
83 | O=C1CC2CCCC(CN1)N2CC(=O)NCc1ccco1 (stereo not given) | 104%
84 | Nc1ccc(-c2ccc(N)cc2C(F)(F)F)c(C(F)(F)F)c1 | 117%
85 | Cc1ccc(Cn2c(=O)n(Cc3ccco3)c(=O)c3sc4ccccc4c32)cc1 | 94%
86 | COc1cccc(Nc2cc(-c3ccccc3)nc(C)n2)c1 | 49%
87 | Clc1ccc(OCc2nc3ccccc3n2Cc2ccccc2)c(Cl)c1 | 7% (active)
88 | O=C(CCN1CCCCC1)Nc1ccccc1 | 110%
89 | COc1ccc(-c2cn3nc(N4CCCC(C(=O)Nc5ccccc5OC)C4)sc3n2)cc1 (stereo not given) | 135%
90 | CCOc1ccccc1CNC(=O)CCc1c(C)nn(-c2ccc(N3CCCC3)nn2)c1C | 71%
